Several values for one entry are separate records, joined by “and”; a condition that tells them apart may be missing. Equal values may be shown once. About 83,000 compounds went through this panel and 20% of them were active in at least one assay; those are over-represented in the sample as a whole.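 For each line, cells grew in 96-well plates with the test compound present at a single concentration for 48 hours.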 Activity calls are given as the source filed them. How the source made its calls: active means growth percent below 10; inactive means the rest.
Each molecule was assayed on TK-10 renal (assay: NCI-60 one-dose screen, 48 h (100 = growth as untreated, 0 = no growth, -100 = all killed)). Settings: 10 µM unless noted.
In the case of `CCOc1cc2c(cc1O)/C(=N/NS(=O)(=O)c1ccc(C)cc1)C[C@@H]1[C@@H]2CC[C@]2(C)[C@@H](O)CC[C@@H]12`, the growth is reported as -22.6% [100 µM] (active). In the case of `CC1OC23CCCCC2C(C#N)(C#N)C1(C#N)C(=N)O3` (configuration not stated), the growth is reported as 36.7% [100 µM] (inactive). With `O=C1NC(N/N=C\c2ccccc2)=N/C1=C/c1ccccc1` the growth was -49.7% [100 µM] (active) and -77.5% [100 µM] (active). With `O=C1c2cccnc2-c2nccc3ccnc1c23` the growth was -100% [100 µM] (active). For `O=C(O)c1n[nH]nc1Cl`, the growth was 98.7% [100 µM] (inactive) and 107% [100 µM] (inactive). In the case of `CC1=CC(=O)c2ccc(C)cc2C1=O`, the growth is reported as -100% [100 µM] (active). With `COC(=O)C(/C(=N/NC(N)=O)C(=O)Nc1ccc(C)cc1)c1nc2ccc([N+](=O)[O-])cc2[nH]c1=O` (configuration not stated) the growth was 111% [100 µM] (inactive) and 43.2% [100 µM] (inactive). In the case of `N#Cc1nc(C(F)(F)F)oc1N`, the growth is reported as 79% [100 µM] (inactive) and 98.6% [100 µM] (inactive). For `NC1N=C(c2ccc(Cl)cc2)C2=C(N1)c1ccccc1CC2` (configuration not stated), the growth was 76.2% [100 µM] (inactive) and -97.6% [100 µM] (active). `CC1CC(=O)N(N(C)C)C2(C#N)C(=O)N=C(N)C12C#N` (configuration not stated) was tested, and the growth was -31.9% [100 µM] (active) and -94.2% [100 µM] (active). `Cc1ccc(/C=C2/N=C(N/N=C\c3ccccc3)NC2=O)cc1` was tested, and the growth was -15.5% [100 µM] (active) and 0.251% [100 µM] (active). With `COC(=O)C(=O)C(C(=O)C(=O)Nc1ccc(Cl)c(Cl)c1)c1nc2ccc(C(=O)c3ccccc3)cc2[nH]c1=O` (configuration not stated) the growth was 89.4% [100 µM] (inactive) and 14.4% [100 µM] (inactive). In the case of `O=C(O)COc1cc(-c2ccccc2F)nc2cc3c(cc12)OCO3`, the growth is reported as 113% [100 µM] (inactive) and 102% [100 µM] (inactive). With `COC(=O)c1cc(C#N)[nH]c1-c1ccsc1` the growth was 93.8% [100 µM] (inactive) and 19.4% [100 µM] (inactive). With `COc1ccc2c(C)cc(N/N=C/c3ccc(C)s3)nc2c1` the growth was -66.6% [100 µM] (active) and -100% [100 µM] (active). With `C[C@@H]1CC[C@H]2C(C)(C)[C@H]3C[C@@]12CC[C@@]3(C)O` the growth was 87.1% [100 µM] (inactive) and 15.8% [100 µM] (inactive). In the case of `Fc1ccc(Nc2nc(Cl)c3[nH]cnc3n2)cc1Cl`, the growth is reported as 48.7% [100 µM] (inactive) and -27.6% [100 µM] (active). In the case of `CCOC(=O)C(=O)C(CCC(=O)c1ccc2ccccc2c1O)C(=O)OCC` (configuration not stated), the growth is reported as 125% [100 µM] (inactive) and 106% [100 µM] (inactive). For `CCCCCCCCCC(=O)CC(=O)c1c(O)cc(O)cc1O`, the growth was -1.86% [75 µM] (active) and 10% [75 µM] (inactive). For `N#CC(=S)Nc1ccc(F)cc1`, the growth was 33.9% [100 µM] (inactive) and 8.52% [100 µM] (active). In the case of `Cc1ccc(OCC2OC(n3cnc4c(Cl)nc(Cl)nc43)CC2Oc2ccc(C)cc2)cc1` (configuration not stated), the growth is reported as 72.8% [100 µM] (inactive) and -96.1% [100 µM] (active). In the case of `C=CCn1c2c(c3ccccc3c1=O)C(=O)c1ccccc1-2`, the growth is reported as 47.5% [100 µM] (inactive) and -35.9% [100 µM] (active). With `CC(C)=CCc1c(OC(=O)c2c(C)cc(O)cc2O)cc(CO)c(CO)c1O` the growth was 1.66% [100 µM] (active) and -100% [100 µM] (active). With `CNc1nc2c(C)ccc3[nH]c(N(C)C)nc3c-2n1` the growth was 60% [100 µM] (inactive) and 12.5% [100 µM] (inactive). `Cc1cc(N(CCC#N)CCC#N)ccc1/C=N/NC(=O)c1cc(Cl)ccc1O` was tested, and the growth was 76.6% [100 µM] (inactive) and 12.3% [100 µM] (inactive). `C/C(=C\COc1cc(O)c2c(c1)C(=O)c1cc(C)cc(O)c1C2=O)CCC1OC1(C)C` (configuration not stated) was tested, and the growth was 42.6% [100 µM] (inactive) and 20.6% [100 µM] (inactive). With `COc1ccc(-c2nc3ccccc3c(=S)n2OC(C)=O)cc1` the growth was 47% [25 µM] (inactive) and -21.7% [25 µM] (active).

Source: PubChem BioAssay (NCI)
